# How the values were obtained:
# Experiment in all cases: SPOT peptide array binding signal intensity (averaged, normalized) (arbitrary units (background-subtracted, floor 0; scale differs between SH3 domains)); higher = stronger binding of the SH3 domain to the peptide
# [1] = biological target: AgAbp1
# Description: (§1)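 GST-tagged SH3 domains from S. cerevisiae (Sc), A. gossypii (Ag), C. albicans (Ca) and S. pombe (Sp) were incubated at 10 ug/ml overnight at 4 C on cellulose SPOT membranes carrying 292 synthetic 15-mer peptides mined from the S. cerevisiae proteome (cysteines replaced by serines). Binding was detected with anti-GST antibody, HRP secondary and chemiluminescence, quantified with Genespotter, and reported as normalized spot intensities averaged over biological replicates.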
# [2] = biological target: AgBbc1
# Description: as §1
# [3] = biological target: AgBem1-D1
# Description: as §1
# [4] = biological target: AgBzz1-D1
# Description: as §1
# [5] = biological target: AgBzz1-D2
# Description: as §1
# [6] = biological target: AgCyk3
# Description: as §1
# [7] = biological target: AgFus1
# Description: as §1
# [8] = biological target: AgHof1
# Description: as §1
# [9] = biological target: AgHse1
# Description: as §1
# [10] = biological target: AgLsb1
# Description: as §1
# [11] = biological target: AgLsb4
# Description: as §1
# [12] = biological target: AgMyo5
# Description: as §1
# [13] = biological target: AgNbp2
# Description: as §1
# [14] = biological target: AgRvs167
# Description: as §1
# [15] = biological target: AgSho1
# Description: as §1
# [16] = biological target: AgSla1-D1-D2
# Description: as §1
# [17] = biological target: AgSla1-D3
# Description: as §1
# [18] = biological target: CaAbp1-D1
# Description: as §1
# [19] = biological target: CaAbp1-D2
# Description: as §1
# [20] = biological target: CaBbc1
# Description: as §1
# [21] = biological target: CaBem1-D1
# Description: as §1
# [22] = biological target: CaBzz1-D1
# Description: as §1
# [23] = biological target: CaBzz1-D2
# Description: as §1
# [24] = biological target: CaCyk3
# Description: as §1
# [25] = biological target: CaFus1
# Description: as §1
# [26] = biological target: CaHof1
# Description: as §1
# [27] = biological target: CaHse1
# Description: as §1
# [28] = biological target: CaLsb1
# Description: as §1
# [29] = biological target: CaLsb4
# Description: as §1
# [30] = biological target: CaMyo5
# Description: as §1
# [31] = biological target: CaNbp2
# Description: as §1
# [32] = biological target: CaRvs167
# Description: as §1
# [33] = biological target: CaRvs167-3
# Description: as §1
# [34] = biological target: CaSho1
# Description: as §1
# [35] = biological target: CaSla1-D1-D2
# Description: as §1
# [36] = biological target: CaSla1-D3
# Description: as §1
# [37] = biological target: ScAbp1
# Description: as §1
# [38] = biological target: ScBbc1
# Description: as §1
# [39] = biological target: ScBem1-D1
# Description: as §1
# [40] = biological target: ScBzz1-D1
# Description: as §1
# [41] = biological target: ScBzz1-D2
# Description: as §1
# [42] = biological target: ScCyk3
# Description: as §1
# [43] = biological target: ScFus1
# Description: as §1
# [44] = biological target: ScHof1
# Description: as §1
# [45] = biological target: ScHse1
# Description: as §1
# [46] = biological target: ScLsb1
# Description: as §1
# [47] = biological target: ScLsb2
# Description: as §1
# [48] = biological target: ScLsb3
# Description: as §1
# [49] = biological target: ScLsb4
# Description: as §1
# [50] = biological target: ScMyo3
# Description: as §1
# [51] = biological target: ScMyo5
# Description: as §1
# [52] = biological target: ScNbp2
# Description: as §1
# [53] = biological target: ScPex13
# Description: as §1
# [54] = biological target: ScRvs167
# Description: as §1
# [55] = biological target: ScSho1
# Description: as §1
# [56] = biological target: ScSla1-D1-D2
# Description: as §1
# [57] = biological target: ScSla1-D3
# Description: as §1
# [58] = biological target: SpAbp1-D1
# Description: as §1
# [59] = biological target: SpBbc1
# Description: as §1
# [60] = biological target: SpBzz1-D1
# Description: as §1
binder,measurement,setting,value
RPPRPPPKPLHLRTE,SPOT peptide array binding signal intensity,[1],1720
same,SPOT peptide array binding signal intensity,[2],559
same,SPOT peptide array binding signal intensity,[3],113
same,SPOT peptide array binding signal intensity,[4],270
same,SPOT peptide array binding signal intensity,[5],69
same,SPOT peptide array binding signal intensity,[6],≤ 0
same,SPOT peptide array binding signal intensity,[7],5.5
same,SPOT peptide array binding signal intensity,[8],50
same,SPOT peptide array binding signal intensity,[9],178
same,SPOT peptide array binding signal intensity,[10],27
same,SPOT peptide array binding signal intensity,[11],52
same,SPOT peptide array binding signal intensity,[12],8.25
same,SPOT peptide array binding signal intensity,[13],1310
same,SPOT peptide array binding signal intensity,[14],12.3
same,SPOT peptide array binding signal intensity,[15],836
same,SPOT peptide array binding signal intensity,[16],28
same,SPOT peptide array binding signal intensity,[17],14
same,SPOT peptide array binding signal intensity,[18],913
same,SPOT peptide array binding signal intensity,[19],4480
same,SPOT peptide array binding signal intensity,[20],626
same,SPOT peptide array binding signal intensity,[21],314
same,SPOT peptide array binding signal intensity,[22],1940
same,SPOT peptide array binding signal intensity,[23],405
same,SPOT peptide array binding signal intensity,[24],29
same,SPOT peptide array binding signal intensity,[25],61.5
same,SPOT peptide array binding signal intensity,[26],1
same,SPOT peptide array binding signal intensity,[27],1310
same,SPOT peptide array binding signal intensity,[28],0.5
same,SPOT peptide array binding signal intensity,[29],1080
same,SPOT peptide array binding signal intensity,[30],2
same,SPOT peptide array binding signal intensity,[31],567
same,SPOT peptide array binding signal intensity,[32],67
same,SPOT peptide array binding signal intensity,[33],4.75
same,SPOT peptide array binding signal intensity,[34],148
same,SPOT peptide array binding signal intensity,[35],1990
same,SPOT peptide array binding signal intensity,[36],97.5
same,SPOT peptide array binding signal intensity,[37],3670
same,SPOT peptide array binding signal intensity,[38],57.5
same,SPOT peptide array binding signal intensity,[39],4
same,SPOT peptide array binding signal intensity,[40],49
same,SPOT peptide array binding signal intensity,[41],26
same,SPOT peptide array binding signal intensity,[42],1
same,SPOT peptide array binding signal intensity,[43],8
same,SPOT peptide array binding signal intensity,[44],0.5
same,SPOT peptide array binding signal intensity,[45],131
same,SPOT peptide array binding signal intensity,[46],90
same,SPOT peptide array binding signal intensity,[47],8
same,SPOT peptide array binding signal intensity,[48],2810
same,SPOT peptide array binding signal intensity,[49],58
same,SPOT peptide array binding signal intensity,[50],72.8
same,SPOT peptide array binding signal intensity,[51],163
same,SPOT peptide array binding signal intensity,[52],1770
same,SPOT peptide array binding signal intensity,[53],1500
same,SPOT peptide array binding signal intensity,[54],375
same,SPOT peptide array binding signal intensity,[55],1530
same,SPOT peptide array binding signal intensity,[56],2390
same,SPOT peptide array binding signal intensity,[57],4.5
same,SPOT peptide array binding signal intensity,[58],2570
same,SPOT peptide array binding signal intensity,[59],6
same,SPOT peptide array binding signal intensity,[60],1060
